Screening results from PubChem.
A selection: hits, their analogues and other compounds. The true share with any hit is near 27%.
Cav3 T inh = human Cav3.2 channel inhibition, primary screen; O95180; Cav3.2-expressing cells, Fluo-4 calcium fluorescence FDSS; stronger effect = lower value; B-score at 10 µM; 4% of 100,000 active; AID 449739;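 active = single-dose well whose peak fluorescence ratio is a statistical outlier from its plate by either plate-standardised score or position-corrected B-score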
Target sequence (O95180 whole entry, looked up): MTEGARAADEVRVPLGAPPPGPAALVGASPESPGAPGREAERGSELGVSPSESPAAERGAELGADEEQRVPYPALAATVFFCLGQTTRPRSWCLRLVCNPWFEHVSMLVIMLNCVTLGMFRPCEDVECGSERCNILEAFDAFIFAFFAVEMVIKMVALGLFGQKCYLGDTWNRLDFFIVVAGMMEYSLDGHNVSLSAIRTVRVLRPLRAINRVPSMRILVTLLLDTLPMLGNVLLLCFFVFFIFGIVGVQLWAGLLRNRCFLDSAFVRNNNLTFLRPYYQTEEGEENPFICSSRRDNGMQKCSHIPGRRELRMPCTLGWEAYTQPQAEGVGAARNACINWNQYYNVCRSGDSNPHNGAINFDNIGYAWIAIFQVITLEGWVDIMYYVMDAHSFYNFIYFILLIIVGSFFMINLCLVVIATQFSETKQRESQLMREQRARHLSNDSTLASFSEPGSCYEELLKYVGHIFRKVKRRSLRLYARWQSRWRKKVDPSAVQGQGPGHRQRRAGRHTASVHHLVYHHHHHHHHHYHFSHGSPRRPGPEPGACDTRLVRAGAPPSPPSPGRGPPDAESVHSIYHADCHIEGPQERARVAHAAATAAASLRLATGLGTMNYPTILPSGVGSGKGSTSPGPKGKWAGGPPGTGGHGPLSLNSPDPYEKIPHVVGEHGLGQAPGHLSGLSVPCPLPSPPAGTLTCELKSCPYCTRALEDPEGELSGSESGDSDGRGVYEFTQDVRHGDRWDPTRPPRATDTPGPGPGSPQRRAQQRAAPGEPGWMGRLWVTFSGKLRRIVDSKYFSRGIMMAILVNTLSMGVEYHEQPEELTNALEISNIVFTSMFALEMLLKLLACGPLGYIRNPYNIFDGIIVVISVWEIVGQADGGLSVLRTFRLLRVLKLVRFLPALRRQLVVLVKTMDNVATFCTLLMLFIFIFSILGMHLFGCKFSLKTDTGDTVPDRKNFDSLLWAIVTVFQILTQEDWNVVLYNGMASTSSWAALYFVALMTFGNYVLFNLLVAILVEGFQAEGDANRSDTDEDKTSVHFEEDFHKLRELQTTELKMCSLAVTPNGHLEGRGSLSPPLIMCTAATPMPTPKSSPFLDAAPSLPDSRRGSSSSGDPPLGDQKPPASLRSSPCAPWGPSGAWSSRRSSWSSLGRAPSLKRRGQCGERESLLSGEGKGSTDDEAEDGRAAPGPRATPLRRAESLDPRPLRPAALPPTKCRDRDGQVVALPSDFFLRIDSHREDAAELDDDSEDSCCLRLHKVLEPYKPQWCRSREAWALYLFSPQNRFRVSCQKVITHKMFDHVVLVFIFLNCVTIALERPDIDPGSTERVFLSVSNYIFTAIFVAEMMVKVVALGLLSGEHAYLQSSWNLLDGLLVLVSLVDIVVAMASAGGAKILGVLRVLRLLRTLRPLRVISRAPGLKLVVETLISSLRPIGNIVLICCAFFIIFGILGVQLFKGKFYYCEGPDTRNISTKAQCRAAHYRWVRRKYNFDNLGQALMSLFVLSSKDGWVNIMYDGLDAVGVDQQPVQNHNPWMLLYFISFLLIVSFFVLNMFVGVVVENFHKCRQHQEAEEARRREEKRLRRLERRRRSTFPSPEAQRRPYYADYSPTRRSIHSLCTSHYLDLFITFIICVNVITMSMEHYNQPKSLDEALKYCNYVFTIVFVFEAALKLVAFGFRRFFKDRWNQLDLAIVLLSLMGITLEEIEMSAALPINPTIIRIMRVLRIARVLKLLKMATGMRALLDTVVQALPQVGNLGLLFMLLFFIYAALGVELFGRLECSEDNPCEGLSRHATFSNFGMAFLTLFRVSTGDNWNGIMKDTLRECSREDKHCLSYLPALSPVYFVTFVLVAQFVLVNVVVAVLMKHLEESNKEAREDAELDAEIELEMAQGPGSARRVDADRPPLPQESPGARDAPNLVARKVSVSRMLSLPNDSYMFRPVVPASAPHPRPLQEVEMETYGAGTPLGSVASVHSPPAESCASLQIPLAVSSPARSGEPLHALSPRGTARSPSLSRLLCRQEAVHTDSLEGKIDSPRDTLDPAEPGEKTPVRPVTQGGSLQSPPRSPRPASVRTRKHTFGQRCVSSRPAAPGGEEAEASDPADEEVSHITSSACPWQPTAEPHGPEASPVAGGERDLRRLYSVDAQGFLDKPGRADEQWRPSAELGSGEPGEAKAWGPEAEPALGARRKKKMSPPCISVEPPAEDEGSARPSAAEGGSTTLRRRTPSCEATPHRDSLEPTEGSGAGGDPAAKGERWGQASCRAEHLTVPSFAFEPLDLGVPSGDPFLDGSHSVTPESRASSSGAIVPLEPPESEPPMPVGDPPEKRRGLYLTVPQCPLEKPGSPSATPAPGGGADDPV
Pyk2 oligo antag = Pyk2 (human) oligomerization antagonism. Q293 cells, Pyk2 FERM NanoBiT luminescence; stronger effect = lower value. 0.83% of 99,000 active. z-score (the deposit names both 25 µM and 10 µM);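 active = Z-score of -3 or lower, scaled per plate to the spread of control and sample wells; inactive = z-score above -3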;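 note: negative z-score means lost luminescence so less FERM oligomerization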
CYP2C9 act = CYP2C9 (human) activation. P11712. recombinant CYP2C9, luciferin-H conversion, luminescence; stronger effect = higher value; factor 1 = untreated enzyme, 0 = blocked. activation factor at 5 µM. 1.4% of 96,000 active;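 active = activation factor of 2 or more for CYP2C9 at a 5 µM dose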
CYP2C9 inhib = human CYP2C9 inhibition; inhibition, % at 5 µM; 20% of 96,000 active; P11712; CYP2C9 Supersomes, luciferin-H conversion, luminescence;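 active = blocking of liver enzyme CYP2C9 beyond about 50% at 5 µM, limit read from the data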
CYP2C19 act = cytochrome P450 2C19 (human) activation | recombinant CYP2C19, luciferin-H EGE luminescence; stronger effect = higher value; 0 = fully inhibited enzyme, 1 = untreated enzyme | activation factor at 5 µM | 96,000 tested, under 10 active | AID 1025;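 active = activation factor of at least 2 at 5 µM in the primary screen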
CYP2C19 inhib = inhibitors of human CYP2C19; 21% of 96,000 active; AID 778; CYP2C19 Supersomes, luciferin-H EGE luminescence, 30 min; P33261; inhibition, % at 5 µM;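 active = CYP2C19 inhibition above a set limit at 5 µM in the primary screen, cut at about 50% in these data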
Numbers stand for hits; – = inactive; · = no result shown.

SMILES	Cav3 T inh	Pyk2 oligo antag	CYP2C9 act	CYP2C9 inhib	CYP2C19 act	CYP2C19 inhib
CC(=O)/C(=N\Nc1ccc(C)cc1)N1CCOCC1	–	–	–	–	–	80
O=C(NCCCN1CCN(c2cccc(Cl)c2)CC1)c1cccc(N2CCCC2=O)c1	–	–	·	·	·	·
CCOc1ccccc1N1CCN(c2nc3ccccc3nc2C(C#N)C(=O)OC)CC1 (stereo not drawn)	-7.6	–	–	–	–	–
CC(=O)NN1C(=O)/C(=C\c2ccc(C)cc2)SC1=S	–	–	–	–	–	52
CCn1c(SCC(=O)Nc2nnc(C)s2)nc2c(c1=O)SC(C)C2 (stereo not drawn)	–	·	–	62	–	–
Cc1ccc(NC(=O)c2oc3c(c2C)C(=O)CC(C)(C)C3)cc1	–	–	–	–	–	77
COc1cc(S(=O)(=O)NC2CCCCC2)ccc1Cl	–	–	·	·	·	·
Cc1cc(=O)oc(C)c1C(=O)NC12CC3CC(CC(C3)C1)C2	–	–	–	–	–	–
COc1ccc(-c2cc(C(=O)OC3CCOC3=O)c3ccccc3n2)cc1OC (stereo not drawn)	–	–	–	77	–	55
COc1cccc(NC(=O)CSc2nnc(-c3cccc(OC(C)C)c3)n2N)c1	–	–	–	76.5	–	–
Cc1ccc(S(=O)(=O)N(C)Cc2ccc(C(=O)N/N=C/c3ccc(OC(F)F)cc3)cc2)cc1	·	–	·	·	·	·
C#CCOCCOCCOCCNc1nc(N2CCOCC2)nc(N2CCN(C(=O)[C@H]([C@@H](C)CC)n3cc([C@@H](N)CC(C)C)nn3)CC2)n1	–	·	·	·	·	·
COc1cc(C(=O)N2CCCN(c3nc4cc(C)ccc4cc3C#N)CC2)cc(OC)c1OC	–	·	–	–	–	–
CC(C)C[C@H](NC(=O)Nc1cccc(Cl)c1)C(=O)O	–	–	–	–	–	–
Cc1cc(C)c(C)c(S(=O)(=O)N2CCN(CC(=O)NC(=O)NCc3ccccc3)CC2)c1C	–	–	–	–	–	–
CS(=O)(=O)N(CC(=O)Nc1ccc2c(c1)OCCO2)Cc1ccc(Cl)cc1	–	–	–	–	–	–
COn1c2c(c3c4nonc4ccc31)CCCC2	–	–	–	–	–	–
O=c1[nH]c(Nc2ccccc2Cl)cc2ccccc12	–	·	·	·	·	·
CCOC(=O)N1CCC(N2C(=O)c3ccc(C(=O)Nc4ccc(F)cc4F)cc3C2=O)CC1	–	·	–	–	–	–
O=C(CSc1ccc2nnc(-c3ccncc3)n2n1)N1CCc2ccccc21	·	·	–	50.4	–	–
Cc1ccc2nc(Nc3nc(-c4ccccc4)cc(=O)[nH]3)nc(C)c2c1	–	–	–	55	–	–
CCc1ccc(-c2nn(-c3cc(Cl)ccc3[N+](=O)[O-])c(=O)c3ccccc23)cc1	-3.6	–	–	–	–	–
Cc1cc(NC(=O)CSc2nc3c(c(=O)n2CCc2ccccc2)SC(C)C3)no1 (stereo not drawn)	–	·	–	–	–	–
CCC(NC(=O)Nc1nnc(C(F)(F)F)s1)(C(F)(F)F)C(F)(F)F	-7.8	–	–	71	–	–
Cc1ccc2c(CSc3nnc(N)s3)cc(=O)oc2c1	–	–	–	–	–	84.8
SMILES	Cav3 T inh	Pyk2 oligo antag	CYP2C9 act	CYP2C9 inhib	CYP2C19 act	CYP2C19 inhib
O=C(COc1ccc(Br)cc1)N1CCN(c2ccccc2)CC1	-3.3	–	–	–	–	71
Cc1ccccc1CS(=O)(=O)Cc1ccc(C(=O)NCCCN2CCCC2=O)o1	·	·	–	–	–	–
COc1cc(C2C(C(=O)c3ccco3)=C(O)C(=O)N2CCc2ccccc2)ccc1O (stereo not drawn)	–	–	–	54	–	–
COc1cc2c(OC(C)=O)c3c(c(-c4ccc5c(c4)OCO5)c2cc1OC)C(=O)OC3	–	·	·	·	·	·
COc1ccc2[nH]c(=O)c(CN(CCO)S(=O)(=O)c3ccc4c(c3)OCCO4)cc2c1	·	–	–	–	–	75
CCC(=O)Nc1cc(C(=O)OC(C(=O)c2ccc(C)c(C)c2)c2ccccc2)ccc1C (stereo not drawn)	–	–	–	58	–	–
CC(=O)Nc1ccc(NC(=O)CN2CCN(c3cccc(C(F)(F)F)c3)CC2)cc1	–	–	–	–	–	–
CC1(C)CC(=O)c2c(nc(SCC(=O)Nc3nsc(-c4ccccc4)n3)c(C#N)c2-c2ccccc2)C1	-2.4	–	–	85	–	54
N#CC1=C(O)C(c2ccccc2)n2c1nc(=O)c1ccccc12 (stereo not drawn)	–	–	–	–	–	–
CCOc1ccccc1-c1ccc(C(=O)NCc2ccccc2)o1	–	·	·	·	·	·
CCN(CCCNC(=O)CN(C)S(=O)(=O)c1ccc2c(c1)CCC(=O)N2)c1cccc(C)c1	–	–	–	64	–	–
Cc1cccc(-c2noc(-c3ccccc3C(=O)NCC3CCCO3)n2)c1 (stereo not drawn)	–	–	–	–	–	–
CCS(=O)(=O)N1Cc2ccccc2CC1C(=O)N1CCN(c2ccccc2)CC1 (stereo not drawn)	·	–	–	–	–	–
CCOC(=O)c1c(C2COc3ccccc3O2)csc1NC(=O)c1ccco1 (stereo not drawn)	–	–	–	–	–	–
CC1(CCc2ccc(O)cc2)NC(=O)NC1=O (stereo not drawn)	–	–	–	–	–	–
Cc1ccc(-c2noc(CSc3nnc(Cc4cccs4)n3-c3ccccc3)n2)cc1	-7.56	·	–	–	–	71.6
Cc1nnc(SCCN2CCOCC2)n1C	·	–	·	·	·	·
CCCCOc1cccc(NC(=O)CSc2nccn2C)c1	–	–	–	–	–	–
O=C(Nn1nnnc1Nc1ccccc1)C12CC3CC(CC(C3)C1)C2	–	–	–	–	–	71
O=C1C=C(NCc2ccc(Cl)cc2)CC(c2ccco2)C1 (stereo not drawn)	–	–	–	60.2	–	93.1
COC(=O)c1cc(Br)c(=O)n(-c2cc(C)on2)c1	–	–	–	50	–	59
COc1cc(C(=O)NC2=NCCS2)ccc1OCc1c(C)noc1C	–	–	–	60	–	–
CCNc1nc(-c2ccc(Cl)cc2)cs1	–	–	–	–	–	–
COc1ccc(-n2c(SCC(=O)NNC(=O)c3ccccc3C)nnc2-c2ccncc2)cc1	–	–	–	–	–	–
Cc1cccc(-n2c(CNC(=O)c3ccccc3)nnc2SCC(=O)Nc2nccs2)c1	–	·	–	–	–	–
SMILES	Cav3 T inh	Pyk2 oligo antag	CYP2C9 act	CYP2C9 inhib	CYP2C19 act	CYP2C19 inhib
COc1cccc(C2CC(c3cccc(C)c3)n3ncnc3N2)c1 (stereo not drawn)	–	·	–	67	–	74
COc1cc(C)nc(OCCNC(=O)COc2ccc(Cl)cc2C)n1	–	–	–	–	–	73
COc1ccccc1N1CCN(C(=O)c2cc(C3CC3)on2)CC1	–	·	–	77.1	–	81.4
COc1ccc(/C=C/C(=O)NCCn2c(C)cc3ccccc32)cc1OC	–	·	·	·	·	·
NC(=O)CC(NC(=O)c1ccccc1)c1ccc(NC2CCCC2)c([N+](=O)[O-])c1 (stereo not drawn)	–	·	·	·	·	·
COc1cc(-c2nc(-c3ccccc3)c(-c3cccs3)[nH]2)cc(OC)c1O	–	–	–	82	–	61
c1cc(CNc2ccc3c(c2)OCCO3)ccn1	–	–	–	62	–	73
Cc1ccc(C(=O)c2ccccc2C(=O)OCC(=O)Nc2ccc(SC(F)F)cc2)cc1	·	–	·	·	·	·
Cc1ccc(-n2c(Cc3cccs3)nnc2SCC(N)=O)cc1	–	–	–	–	–	55.9
COc1ccc(NC(=O)C2CCCN(S(=O)(=O)c3cccnc3)C2)c(OC)c1 (stereo not drawn)	–	·	–	–	–	59
CC1Cc2nc(SCC(=O)c3ccccc3)n(Cc3ccccc3)c(=O)c2S1 (stereo not drawn)	-6.3	·	–	97	–	–
